In the library only some 1.3% were active in any assay of this set; here they are far more common.
RTF Ca sens inh: cardiac RTF calcium desensitization. inhibition, % at 7.15 µM. IANBD-labeled cardiac RTF, Ca2+ fluorescence. P19429+P45379. 340,000 compounds, 0.12% hits;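 active = inhibition above the mean inhibition of all tested compounds plus 3 SD, cut at about 17% in these data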;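 also: assay run at fixed EC70 calcium of 1.6 mM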
CRFR2-BP ag: agonists of human CRF-binding protein/CRF-R2 receptor complex | activation, % at 13.2 µM | HEK293 CRF-R2/CRF-BP, calcium dye fluorescence (FLIPR); percent of saturating CRF peptide response | 350,000 compounds, 0.46% hits;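 active = activation of at least 50%, plus an integration ratio under a set limit after plate pattern correction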
CRFBP-R2 block: CRF-BP/CRF-R2 complex antagonism | HEK293 CRF-R2/CRF-BP, CRF-induced calcium fluorescence | inhibition, % at 11.8 µM | 350,000 compounds, 0.59% hits | AID 588475;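 active = inhibition of the ligand-induced calcium signal above about 50% at the single tested concentration, limit read from the data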
cardiac RTF act: increases calcium sensitivity of human cardiac regulated thin filaments; P19429+P45379; IANBD-labeled TnC RTF fluorescence at EC20 calcium; 0% EC20 calcium, 100% full calcium; activation, % at 7.2 µM; 340,000 compounds, 0.24% hits;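 active = activation above the mean over all tested compounds plus 3 SD, cut at about 30% in these data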;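 also: rise in fluorescence read as greater calcium sensitivity of cardiac thin filaments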
Hits are given with their value; - = inactive; . = no result given.

SMILES | RTF Ca sens inh | CRFR2-BP ag | CRFBP-R2 block | cardiac RTF act
COc1ccc(-c2csc(-c3ccc(C(=O)O)cc3)n2)cc1 | - | - | - | -
Cc1ccc(C)c2sc(NC(=O)c3ccc(N4C(=O)CCC4=O)cc3)nc12 | - | 116 | - | -
COc1ccc([N+](=O)[O-])c(OC)c1C(=O)NC(=O)Nc1c(F)c(F)c(F)c(F)c1F | - | - | - | -
O=C1CN(C(=O)COc2ccc(Br)cc2)c2ccccc2N1 | - | - | - | -
CC1CC(C)(C)N(C(=O)CN2C(=O)c3ccccc3C2=O)c2ccccc21 (stereo not given) | - | 113.8 | - | -
CCOc1ccccc1C(=O)N(Cc1ccc(C)o1)C1CCS(=O)(=O)C1 (stereo not given) | - | - | - | -
COc1ccc(OC)c(/C=C2/Sc3ccccc3C2=O)c1 | - | 197 | - | 37
Nc1nc(NCCCN2CCOCC2)nc(Nc2ccccc2F)c1[N+](=O)[O-] | - | - | - | -
CCn1c(=O)c(C(=O)NCc2ccccc2Cl)c(O)c2ccccc21 | - | - | - | -
COc1ccc(C(=O)Nc2ccc3nc4n(c(=O)c3c2)CCCCC4)cc1OC | . | - | 62 | .
Cc1ccc2nc(N3C(=O)C(O)=C(C(=O)c4ccc(C)o4)C3c3cccc(O)c3)sc2c1 (stereo not given) | - | - | 96 | -
CN(Cc1c(C(=O)N2CCCCCCC2)nc2ccc(Cl)cn12)C1CCOC1 (stereo not given) | - | - | - | -
CC(C)C[C@H]1CNC(=S)N1CC1CCCN1C[C@H](CC(C)C)N1C[C@H](CC(C)C)N(CCc2ccccc2)C1=S (stereo not given in full) | - | - | - | -
O=C(CC(c1ccccc1)c1ccccc1O)NCc1ccco1 (stereo not given) | - | - | - | -
O=C(Nc1ccc(Cl)cn1)c1cccc(S(=O)(=O)N2CCCC2)c1 | - | - | 58 | -
COc1ccc(CCNC(=O)c2ccc(N(C)S(=O)(=O)c3ccc(C)cc3)cc2)cc1OC | - | - | - | -
CCCSc1n[nH]c(NC(C)=O)n1 | - | - | 56 | -
O=C(O)c1cccc2c1C(=O)N(Cc1ccccc1)C2 | - | - | 63 | -
O=P(c1ccccc1)(c1ccccc1)c1cc(S(=O)(=O)O)ccc1O | - | 115 | - | -
CSc1ncccc1C(=O)NNC(=O)c1ccc(NS(=O)(=O)c2cccs2)cc1 | - | - | - | -
CCCCN1C(=O)/C(=C/C=C2\Oc3ccccc3N2CC)SC1=S | - | 287.2 | - | 186.0
Cc1nn(CC(=O)NC2(C#N)CCCCC2)c(C)c1[N+](=O)[O-] | - | - | - | -
Cc1cc(C)n2nc(C)c(Br)c2n1 | - | - | - | -
COc1cccc(CNC(=O)CCS(=O)(=O)Cc2ccc(C)cc2)c1 | - | - | - | -
N#Cc1cc(Cl)c(N2CCOCC2)cc1C#N | - | - | - | -
SMILES | RTF Ca sens inh | CRFR2-BP ag | CRFBP-R2 block | cardiac RTF act
O=C1c2cccc3c([N+](=O)[O-])ccc(c23)C(=O)N1CCc1ccccn1 | - | - | - | -
c1ccc2c(c1)CCCN2Cc1nnc2n1CCCCC2 | - | - | - | 36.7
CCOC(=O)[C@H]1[C@H]2COc3ccc(OC)cc3[C@@H]2N2C(=O)CN(Cc3ccccc3)C(=O)[C@@]12C | - | - | - | -
O=C(Nc1ncc(Cc2ccc(Cl)cc2Cl)s1)c1ccc([N+](=O)[O-])cc1 | - | 74 | - | -
CCOc1ccc(CNC(=O)CCC(=O)N2Cc3cccc(OC)c3Oc3ncccc32)cc1 | - | - | 52 | -
COc1ccc(Nc2nnc(SCC3CCCO3)s2)cc1 (stereo not given) | - | - | - | -
CN1C[C@@H]2[C@@H]3C(=O)N(C)C(=O)[C@@H]3[C@](Cc3ccccc3)(C1=O)N2C(=O)c1ccccc1 | - | - | - | -
O=S(=O)(c1cccc2nsnc12)N1CCc2ccccc2C1 | - | - | 52.3 | -
CN1/C(=C\C=C2/SC(=S)N(CC(=O)O)C2=O)C(C)(C)c2ccccc21 | - | 263.1 | - | 772.7
Cc1ccc(/C(O)=C/c2nc3ccccc3oc2=O)cc1 | . | 60 | - | .
CCOc1ccc(NS(=O)(=O)c2ccc(C(=O)NCC3(N(C)C)CCCCC3)cc2)cc1 | - | 51.0 | - | -
Cc1ccc(-n2nc3c(=O)n(CC(=O)NCc4cccs4)nc(C)c3c2C)cc1 | - | - | 64 | -
Clc1ccc(-c2ccc(C=Nc3ccc(N4CCOCC4)cc3)o2)c(Cl)c1 | - | 210 | - | -
COc1ccnc(CSC(N)=Nc2ccc(F)cc2)c1 | - | - | 86 | -
O=c1nc(Oc2ccccc2)nc2ncccn12 | . | - | - | .
O=C(COC(=O)c1cccc([N+](=O)[O-])c1)Nc1ncc(Br)s1 | - | - | - | -
O=C(NCCCO)C(=O)Nc1cc2c3c(c1)CCN3C(=O)CC2 | - | - | 78 | -
CCc1ccc(NC(=O)CSc2nc(N)c(NC(=O)c3ccc(F)c(F)c3)c(=O)[nH]2)cc1 | - | - | 52.3 | -
C=CCN1C(=O)/C(=C\C=C2\N(C)c3ccccc3C2(C)C)SC1=S | - | 104.2 | - | 51.0
Cc1ccc(NC(=O)COC(=O)CN2C(=O)NC3(CCCC3)C2=O)cc1Cl | - | - | - | -
C=CCNS(=O)(=O)NC(=O)C1=C(N2CCCC2)COC1=O | - | - | - | -
CC1(C)C2CCC(CN)C1C2 (stereo not given) | . | - | - | .
Cc1ccc(S(=O)(=O)N=Nc2c(O)[nH]c3ccccc23)cc1 | - | - | - | -
Nc1nc(SCC(=O)Nc2ccc(F)cc2)[nH]c(=O)c1NC(=O)c1ccc(F)c(F)c1 | - | - | - | -
Cc1ccc(C)c(OCCCC(=O)NC2CCCCC2)c1 | - | - | - | -
SMILES | RTF Ca sens inh | CRFR2-BP ag | CRFBP-R2 block | cardiac RTF act
O=C1/C(=C\c2cc([N+](=O)[O-])ccc2O)SC(=S)N1Cc1ccc(Cl)cc1 | - | 140.0 | - | 134.7
CCCN1C(=O)/C(=C/c2ccncc2)SC1=S | - | - | - | -
COc1ccc(CCNc2ncnc3c2nnn3Cc2ccccc2)cc1OC | - | - | - | -
Cc1cc(C(=O)O)ccc1-c1ccc(/C=C2\SC(=O)N(CC(=O)Nc3ccc4c(c3)OCO4)C2=O)o1 | - | . | . | 46.0
CCc1cccc(C)c1NC(=S)N1CCCCC1c1cccnc1 (stereo not given) | - | 54 | - | -
Cc1csc(NC(=O)CSc2nccn2C)n1 | - | - | - | -
CC1(C)CC(NCCC(c2ccccc2)c2ccco2)CCO1 (stereo not given) | - | - | 97 | -
Cc1ccc(CNC(=O)CN(c2ccc(C)cc2)S(=O)(=O)c2c(C)nn(C)c2C)cc1 | - | - | 83 | -
c1ccc2c(c1)nnn2-c1ncnc2sc3c(c12)CCCC3 | - | - | 62 | -
CCCCC(C(=O)O)C(C)CC(=O)Nc1nncs1 (stereo not given) | - | - | 77 | -
CCN1/C(=C/C=C/c2sc3ccccc3[n+]2CC)Sc2ccccc21 | - | - | - | -
CN(C)c1ccc(C2C=C(c3ccc(Cl)cc3OC(F)F)Nc3ncnn32)cc1 (stereo not given) | - | 59 | - | -

Compound activity (PubChem BioAssay)
